Assay outcomes (PubChem)
Compounds with a hit are over-represented: about 5.5% of the library has one in this group of screens.
RORgamma inh: ROR gamma (mouse) transcription inhibition; Potency, µM (highest dose often 53.6 µM), for the others: at the highest dose activity change, negative = inhibition, usual class: inhibitors; Drosophila S2 Gal4-RORgamma UAS-luciferase reporter, 20 h; 310,000 tested, 5.4% active; P51450; AID 2551; note: % is set by controls: 0 for no effect and ±100 for the full control effect; nearly all actives have a fitted effect of over 60% in size
Target sequence (P51450 whole entry, looked up, the tested form may be a part): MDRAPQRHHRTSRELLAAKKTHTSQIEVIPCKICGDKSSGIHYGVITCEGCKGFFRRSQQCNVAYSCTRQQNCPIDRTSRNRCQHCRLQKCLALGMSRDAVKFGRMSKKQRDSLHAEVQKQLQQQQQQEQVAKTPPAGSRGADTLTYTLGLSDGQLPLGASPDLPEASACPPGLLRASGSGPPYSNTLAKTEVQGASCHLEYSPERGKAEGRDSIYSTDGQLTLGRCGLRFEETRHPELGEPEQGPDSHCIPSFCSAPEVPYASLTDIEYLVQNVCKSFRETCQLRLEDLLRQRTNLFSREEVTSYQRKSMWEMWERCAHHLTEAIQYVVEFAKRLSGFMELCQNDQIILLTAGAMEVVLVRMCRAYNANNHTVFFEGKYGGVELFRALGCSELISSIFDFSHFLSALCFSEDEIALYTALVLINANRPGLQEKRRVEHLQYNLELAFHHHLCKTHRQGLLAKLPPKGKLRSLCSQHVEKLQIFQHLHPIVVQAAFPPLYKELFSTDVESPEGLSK
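A Gal4/UAS one-hybrid system in insect cells: metallothionein-promoter Gal4–ROR gamma fusion plus Photinus luciferase reporter. Copper sulfate 700 uM final, 20 hr ambient incubation, luminescent detection after 10 min with reagent.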
Chronic BCR inh: chronic active BCR signaling inhibition. Potency, µM (top dose mostly 46.1 µM), for inactives: at the top dose activity change, negative = inhibition, hits mostly inhibitors. 340,000 tested, 0.05% active. ABC-DLBCL IkBa-CBG/CBR reporter, luminescence ratio, 4 h; active = well fitted inhibition curve with a large enough effect in the signal ratio, with a control signal flat, not every such curve was filed as active; inconclusive = small, poorly fitted or top-dose-only effect, or effect the other way, or a change in a side signal; the % refers to the signal ratio;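 note: plate controls were basal doxycycline-induced cells for no effect and cells given 10 µM MG132 for full effect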
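Cell line TMD8 (human ABC DLBCL), stably expressing tet-inducible CBG68-IkBa fusion and CBR; IMDM/0.5% FBS; cpd up to 46 uM; dox induction, 4 h, 37C/5% CO2; dual luminescence; green/red ratio; MG132 control.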
Mito fusion act: inhibitors of mitochondrial division or activators of mitochondrial fusion; S. cerevisiae fusion-defective mutant growth rescue, CellTiterGlo 48 h; Potency, µM (doses to about 46.1 µM), inactives show at the highest dose growth rescue (activation), usual class: activators; 320,000 tested, 0.23% active; note: % of control where 0% means no effect; nearly all actives have a fitted effect of over 45% in size
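Compounds are tested for their ability to restore growth of mitochondrial fusion-defective yeast strains at non-permissive 37C in YPEG medium over 48 hours. Viability is quantified by luciferase luminescence.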
VP16 counter: inhibits Gal4-VP16 luciferase reporter, ROR gamma counter-screen. Drosophila S2 Gal4-VP16 UAS-luciferase, luminescence, 20 h. Potency, µM (titrated, usually from 53.6 µM), without a hit: at the top dose activity, negative = inhibition, most hits filed as inhibitors. 310,000 tested, 3.5% active;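 note: Gal4-VP16 expression switched on by copper sulfate through the metallothionein promoter; % is set by controls: 0 for no effect and ±100 for the full control effect; nearly all actives have a fitted effect of over 50% in size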
Integrin act MD: activates integrin-mediated alleviation for muscular dystrophy; Potency, µM (doses to about 38.3 µM), for the others: at the top dose activation, usual class: activators; AID 624291; 350,000 tested, 0.064% active; alpha7betagal myoblasts, beta-gal FDG fluorescence, 48 h;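 note: 100% = response of the positive control SU9516; nearly all actives have a fitted effect of over 60% in size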
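alpha7betagal+/- myoblasts (passage 13, 250/well) treated 48 h at 37C with compounds at 1:260 dilution of DMSO stock. Lysed, then beta-galactosidase activity read as FDG fluorescence (ex 480/em 540) after 30 min, with pre-read for autofluorescence.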
uPA surface inh: inhibitors of cell surface uPA generation; cell surface uPA generation assay, qHTS; Potency, µM (top dose mostly 38.3 µM), for inactives: at the highest dose activity change, negative = inhibition, actives largely listed as inhibitors; 330,000 tested, 0.31% active; AID 540303; active = well fitted inhibition curve with a large enough effect; inconclusive = small, poorly fitted or top-dose-only effect; inactive = no such curve, though single readings can be large or run the other way; tested in mouse RAW 264.7 cells; note: % is set by controls: 0 for no effect and ±100 for the full control effect; nearly all actives have a fitted effect of over 55% in size
An asterisk follows results filed as active. Unless noted, calls come from the whole dose curve; as a rule, active = well fitted curve in the direction sought with a large enough effect; inconclusive = small, poorly fitted or top-dose-only effect, or another doubt; inactive = no such curve, though single readings can be large; an effect the other way counts as inactive or inconclusive. Potency is the fitted concentration of half-maximal effect.

How did COc1ccc2[nH]cc(C(=O)CCl)c2c1 do in these assays?
RORgamma inh: 7.9µM*; Chronic BCR inh: inconclusive; Mito fusion act: -33%; VP16 counter: 6.3µM*; Integrin act MD: -62%; uPA surface inh: inconclusive

How did O=C(Nc1ccccc1)N1CCCC2(CCNCC2)C1 do in these assays?
RORgamma inh: -26%; VP16 counter: 19%

What do the screens show for `CCOc1ccc(OCCCC(=O)Nc2nc3ccccc3[nH]2)cc1`?
RORgamma inh: -39%; Chronic BCR inh: 3%; Mito fusion act: 1%; VP16 counter: 1%; Integrin act MD: -15%; uPA surface inh: 8%

Results for S=c1[nH]c(-c2ccccc2)cn1/N=C/c1ccncc1 ?
RORgamma inh: 6.3µM*; Chronic BCR inh: inconclusive; Mito fusion act: -3%; VP16 counter: -14%; Integrin act MD: 10%; uPA surface inh: 2%

Results for S=c1[nH]nc(-c2ccc(Cl)cc2)n1-c1cccnc1 ?
RORgamma inh: -39%; Chronic BCR inh: 10%; Mito fusion act: 2%; VP16 counter: 7%; Integrin act MD: 13%; uPA surface inh: -11%

What do the screens show for `O=C(CN1CCCc2ccccc21)N/N=C/c1ccc(F)cc1F`?
RORgamma inh: 29%; Chronic BCR inh: inconclusive; Mito fusion act: -24%; VP16 counter: -3%; Integrin act MD: 11%; uPA surface inh: 3%

Results for COc1ccc(Sc2nc(-c3ccccn3)ncc2OC)cc1 ?
RORgamma inh: 2.2µM*; Chronic BCR inh: -13%; Mito fusion act: 9%; VP16 counter: 8.9µM*; Integrin act MD: -19%; uPA surface inh: 1%

What do the screens show for `C[C@H](N)C(=O)N[C@@H](C)P(=O)(O)O`?
RORgamma inh: 0%; VP16 counter: -1%

Results for C=CCN(CC=C)S(=O)(=O)c1ccc(C(=O)Nc2nnc(CSC)o2)cc1 ?
RORgamma inh: 0.56µM*; Chronic BCR inh: 4%; Mito fusion act: 0%; VP16 counter: 2.8µM*; Integrin act MD: -37%; uPA surface inh: inconclusive

How did O=C(NNC(=S)NC(=O)c1ccccc1[N+](=O)[O-])c1ccccc1 do in these assays?
RORgamma inh: 15%; Chronic BCR inh: inconclusive; Mito fusion act: 1%; VP16 counter: 7%; Integrin act MD: -12%; uPA surface inh: -3%

Results for Cc1sc2ncnc(N/N=C/c3ccccc3O)c2c1C ?
RORgamma inh: 7.9µM*; Chronic BCR inh: inconclusive; Mito fusion act: 0%; VP16 counter: 16µM*; Integrin act MD: 4%; uPA surface inh: -8%

What do the screens show for `S=C(NCCc1ccccc1)Nc1ccc(Cl)cc1`?
RORgamma inh: 6.3µM*; Chronic BCR inh: inconclusive; Mito fusion act: 19%; VP16 counter: inconclusive; Integrin act MD: -38%; uPA surface inh: -1%

Results for C[C@@]12CCc3occc3[C@H]1CC[C@@]13C[C@@H](CC[C@H]12)[C@@](O)(CO)C3 ?
RORgamma inh: -19%; VP16 counter: 1%

Results for Cc1ccc(-n2c(O)c(C=NCc3ccccn3)c3ccccc3c2=O)cc1C ?
RORgamma inh: 10µM*; Chronic BCR inh: 3%; Mito fusion act: 15%; VP16 counter: 22µM*; Integrin act MD: -16%; uPA surface inh: inconclusive
